According to PubChem BioAssay AID1159580 (chemical genetic matrix, 2015):
Where “and” joins values, the source holds several entries; their conditions need not be identical. Identical values can stand only once. The campaign covered roughly 5,500 compounds. About 2,000 (36%) were called active. About 18% were inconclusive and are not listed. No stated cut-off is given here; in the data, active means normalized growth mostly below about 0.91 (no sharp cut-off); inconclusive means no clear call, values can overlap the other calls; inactive means mostly above about 0.92. Some of the results follow.

Assay: chemical genetic growth profiling, strain panel (AID 1159580);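 further: tested at 20 µM; growth read once vehicle control cultures reached saturation at 30 °C; 1 = growth at the plate median or of vehicle wells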
Conditions: growth OD

Measured: normalized growth

CC(=O)OCC(COC(C)=O)OC(C)=O
inactive: S. cerevisiae deletion strains, locus YAL013W, strain DEP1, stronger effect = lower value 1.01 | S. cerevisiae deletion strains, locus YBR021W, strain FUR4, stronger effect = lower value 1.02 | S. cerevisiae deletion strains, locus YBR229C, strain ROT2, stronger effect = lower value 1 | S. cerevisiae deletion strains, locus YCL029C, strain bik1, stronger effect = lower value 1.03 | S. cerevisiae deletion strains, locus YDL035C, strain GPR1, stronger effect = lower value 1.02 | S. cerevisiae deletion strains, locus YDL074C, strain BRE1, stronger effect = lower value 1.02 | S. cerevisiae deletion strains, locus YDL101C, strain DUN1, stronger effect = lower value 1.02 | S. cerevisiae deletion strains, locus YDL134C, strain PPH21, stronger effect = lower value 1.01 | S. cerevisiae deletion strains, locus YDL185W, strain tfp1, stronger effect = lower value 1.01 | S. cerevisiae deletion strains, locus YDL192W, strain arf1, stronger effect = lower value 1.02 | S. cerevisiae deletion strains, locus YDR101C, strain arx1, stronger effect = lower value 1 | S. cerevisiae deletion strains, locus YDR150W, strain NUM1, stronger effect = lower value 1.01 | S. cerevisiae deletion strains, locus YDR162C, strain NBP2, stronger effect = lower value 1.01 | S. cerevisiae deletion strains, locus YDR318W, strain mcm21, stronger effect = lower value 1.01 | S. cerevisiae deletion strains, locus YDR388W, stronger effect = lower value 1.01 | S. cerevisiae deletion strains, locus YDR502C, strain sam2, stronger effect = lower value 1 | S. cerevisiae deletion strains, locus YEL061C, strain CIN8, stronger effect = lower value 1.01 | S. cerevisiae deletion strains, locus YER110C, stronger effect = lower value 1.01 | S. cerevisiae deletion strains, locus YER155C, strain BEM2, stronger effect = lower value 0.999 | S. cerevisiae deletion strains, locus YER167W, strain BCK2, stronger effect = lower value 1.01 | S. cerevisiae deletion strains, locus YGL078C, strain dbp3, stronger effect = lower value 1.01 | S. cerevisiae deletion strains, locus YGL086W, strain mad1, stronger effect = lower value 1 | S. cerevisiae deletion strains, locus YGL248W, strain PDE1, stronger effect = lower value 1.01 | S. cerevisiae deletion strains, locus YGR078C, strain PAC10, stronger effect = lower value 1.02 | S. cerevisiae deletion strains, locus YGR135W, strain pre9, stronger effect = lower value 1.01 | S. cerevisiae deletion strains, locus YGR229C, strain SMI1, stronger effect = lower value 1.02 | S. cerevisiae deletion strains, locus YGR252W, strain gcn5, stronger effect = lower value 0.969 | S. cerevisiae deletion strains, locus YHR030C, strain SLT2, stronger effect = lower value 1.01 and 0.958 | S. cerevisiae deletion strains, locus YHR079C, strain IRE1 (second series), stronger effect = lower value 1.01 | S. cerevisiae deletion strains, locus YHR079C, strain IRE1, stronger effect = lower value 0.989 | S. cerevisiae deletion strains, locus YHR094C, strain hxt1, stronger effect = lower value 1.01 | S. cerevisiae deletion strains, locus YHR129C, strain ARP1, stronger effect = lower value 1.01 | S. cerevisiae deletion strains, locus YHR200W, strain rpn10, stronger effect = lower value 1.01 | S. cerevisiae deletion strains, locus YIL066C, strain RNR3, stronger effect = lower value 1.03 | S. cerevisiae deletion strains, locus YIL073C, strain SPO22, stronger effect = lower value 1.02 | S. cerevisiae deletion strains, locus YIL125W, strain kgd1, stronger effect = lower value 1 | S. cerevisiae deletion strains, locus YIR030C, strain dcg1, stronger effect = lower value 1.01 | S. cerevisiae deletion strains, locus YJL095W, strain BCK1, stronger effect = lower value 1.02 and 0.962 | S. cerevisiae deletion strains, locus YJL134W, strain LCB3, stronger effect = lower value 1.01 | S. cerevisiae deletion strains, locus YJL168C, strain set2, stronger effect = lower value 1.01 | S. cerevisiae deletion strains, locus YJL187C, strain SWE1 (second series), stronger effect = lower value 1.03 | S. cerevisiae deletion strains, locus YJR043C, strain POL32, stronger effect = lower value 1.02 | S. cerevisiae deletion strains, locus YJR066W, strain TOR1, stronger effect = lower value 0.936 | S. cerevisiae deletion strains, locus YJR075W, strain HOC1, stronger effect = lower value 1.03 | S. cerevisiae deletion strains, locus YKL009W, strain mrt4, stronger effect = lower value 1.02 | S. cerevisiae deletion strains, locus YKL068W, stronger effect = lower value 1 | S. cerevisiae deletion strains, locus YKL085W, strain MDH1 (second series), stronger effect = lower value 1.01 | S. cerevisiae deletion strains, locus YKL085W, strain MDH1, stronger effect = lower value 1.01 | S. cerevisiae deletion strains, locus YKL190W, strain CNB1, stronger effect = lower value 1.01 | S. cerevisiae deletion strains, locus YKR001C, strain vps1, stronger effect = lower value 1.02 | S. cerevisiae deletion strains, locus YLR039C, strain RIC1, stronger effect = lower value 0.991 | S. cerevisiae deletion strains, locus YLR058C, strain SHM2, stronger effect = lower value 1.01 | S. cerevisiae deletion strains, locus YLR102C, strain apc9, stronger effect = lower value 0.997 | S. cerevisiae deletion strains, locus YLR113W, strain HOG1, stronger effect = lower value 1 | S. cerevisiae deletion strains, locus YLR262C, strain YPT6, stronger effect = lower value 1.03 | S. cerevisiae deletion strains, locus YLR268W, strain sec22, stronger effect = lower value 1.03 | S. cerevisiae deletion strains, locus YLR330W, strain CHS5, stronger effect = lower value 1.02 | S. cerevisiae deletion strains, locus YLR342W, strain FKS1 (second series), stronger effect = lower value 1.01 | S. cerevisiae deletion strains, locus YLR371W, strain rom2, stronger effect = lower value 1.01 | S. cerevisiae deletion strains, locus YLR418C, strain cdc73, stronger effect = lower value 1.02 | S. cerevisiae deletion strains, locus YML016C, strain PPZ1, stronger effect = lower value 1.01 | S. cerevisiae deletion strains, locus YML032C, strain rad52, stronger effect = lower value 1.03 | S. cerevisiae deletion strains, locus YML124C, strain tub3, stronger effect = lower value 1 | S. cerevisiae deletion strains, locus YMR078C, strain ctf18, stronger effect = lower value 1.01 | S. cerevisiae deletion strains, locus YMR223W, strain ubp8, stronger effect = lower value 1 | S. cerevisiae deletion strains, locus YMR263W, strain SAP30, stronger effect = lower value 1.02 | S. cerevisiae deletion strains, locus YMR307W, strain GAS1, stronger effect = lower value 0.998 | S. cerevisiae deletion strains, locus YNL067W, strain RPL9B, stronger effect = lower value 1.03 | S. cerevisiae deletion strains, locus YNL128W, strain TEP1, stronger effect = lower value 1.02 | S. cerevisiae deletion strains, locus YNL153C, strain GIM3, stronger effect = lower value 1.02 | S. cerevisiae deletion strains, locus YNL183C, strain NPR1, stronger effect = lower value 0.949 | S. cerevisiae deletion strains, locus YNL233W, strain BNI4, stronger effect = lower value 1.01 | S. cerevisiae deletion strains, locus YNL250W, strain rad50, stronger effect = lower value 1 | S. cerevisiae deletion strains, locus YNL271C, strain bni1, stronger effect = lower value 1.02 | S. cerevisiae deletion strains, locus YNL298W, strain CLA4, stronger effect = lower value 1.02 | S. cerevisiae deletion strains, locus YNL307C, strain MCK1, stronger effect = lower value 1.01 | S. cerevisiae deletion strains, locus YNL322C, strain KRE1, stronger effect = lower value 1.01 | S. cerevisiae deletion strains, locus YNR052C, strain pop2, stronger effect = lower value 1.01 | S. cerevisiae deletion strains, locus YOL006C, strain TOP1, stronger effect = lower value 1.05 | S. cerevisiae deletion strains, locus YOL012C, strain htz1 1.07 | S. cerevisiae deletion strains, locus YOL147C, strain pex11, stronger effect = lower value 1.01 | S. cerevisiae deletion strains, locus YOR061W, strain CKA2, stronger effect = lower value 1.01 | S. cerevisiae deletion strains, locus YOR069W, strain VPS5, stronger effect = lower value 1.01 | S. cerevisiae deletion strains, locus YOR136W, strain idh2, stronger effect = lower value 1.01 | S. cerevisiae deletion strains, locus YOR144C, strain elg1, stronger effect = lower value 0.998 | S. cerevisiae deletion strains, locus YOR184W, strain ser1, stronger effect = lower value 1.02 | S. cerevisiae deletion strains, locus YOR231W, strain MKK1, stronger effect = lower value 0.993 | S. cerevisiae deletion strains, locus YOR316C, strain cot1, stronger effect = lower value 1.01 | S. cerevisiae deletion strains, locus YPL055C, strain LGE1, stronger effect = lower value 1.06 | S. cerevisiae deletion strains, locus YPL241C, strain CIN2, stronger effect = lower value 1.01 | S. cerevisiae deletion strains, locus YPL256C, strain CLN2, stronger effect = lower value 0.989 | S. cerevisiae deletion strains, locus YPR119W, strain clb2, stronger effect = lower value 1.01 | S. cerevisiae deletion strains, locus YPR141C, strain kar3, stronger effect = lower value 1.01 | S. cerevisiae deletion strains, locus YPR163C, strain tif3, stronger effect = lower value 1.02 | S. cerevisiae deletion strains, locus YPR167C, strain met16, stronger effect = lower value 1.01 | S. cerevisiae deletion strains, strain wtn01, stronger effect = lower value 1.04 | S. cerevisiae strains, strain wild type, stronger effect = lower value 1.02
